The full list was thinned out, with hits kept by preference.
ER stress death: ER stress cell death inhibition | hit rate 0.33% among 48,000 | CSM14.1 thapsigargin ER stress survival, ATP luminescence | relative survival (cellular ATP), % at 15 µg/mL (by protocol);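 active = survival measured by cellular ATP above 50% at 15 µg/ml in the first screen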;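 also: cell death triggered by about 15 µM thapsigargin; ATP read 24 h after thapsigargin was added; plate controls were thapsigargin with DMSO for no effect and DMSO without thapsigargin for full effect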
* = called active by the depositor.

SMILES	ER stress death
CCn1c2ccccc2c2cc(CN3CCN(Cc4ccccc4OC)CC3)ccc21	-1.8
COc1ccc(Br)cc1Cn1c(=O)[nH]c2cc(C(F)(F)F)ccc21	2.8
O=C1CC(c2ccccc2)CC2=C1C(c1ccccc1Cl)Nc1ccccc1N2 (stereo not given)	-5.0
COc1ccc(C2CC(=O)C3=C(C2)Nc2ccccc2NC3c2ccc(OCc3ccccc3)c(OC)c2)cc1 (stereo not given)	-0.5
COc1ccc(C2CC(=O)C3=C(C2)Nc2ccccc2NC3c2ccc(OCc3ccccc3)cc2)cc1 (stereo not given)	94.2*
COc1ccccc1/C=C1/SC(=S)N(CCC(=O)Nc2c(C)n(C)n(-c3ccccc3)c2=O)C1=O	8.1
COc1ccc(C2CC(=O)C3=C(C2)Nc2ccccc2NC3c2ccccc2Cl)cc1 (stereo not given)	101.1*
CCN(CC)c1ccc(Nc2nc(-c3c(C)nc4sccn34)cs2)cc1	23.9
C=CCN1C(=O)/C(=C\c2ccc(-c3cccc(C(=O)O)c3)o2)C(=O)NC1=S	5.5
COc1ccc(C2=C/C(=C\c3ccc([N+](=O)[O-])cc3)C(=O)O2)cc1	-2.7
CCc1cc2c(N3CCN(Cc4ccc(Cl)cc4Cl)CC3)ncnc2s1	98.3*
COc1ccc(CCNC(=O)/C(=C/c2ccc(Cl)cc2)NC(=O)c2ccc(C)cc2)cc1OC	0.1
CN(C)c1ccc(/C=C/C(=O)c2ccc(Br)cc2)o1	56.0*
COc1cccc(NC(=O)CCN2C(=O)/C(=C/c3ccc(C)cc3)SC2=S)c1	8.5
O=C1CC(c2ccc3c(c2)OCO3)CC2=C1C(c1cc3c(cc1Br)OCO3)Nc1ccccc1N2 (stereo not given)	5.8
O=C1CC(c2ccc(Cl)cc2)CC2=C1C(c1ccccc1[N+](=O)[O-])Nc1ccccc1N2 (stereo not given)	26.5
NC(=O)c1ccccc1N=Cc1cccc([N+](=O)[O-])c1	1.2
COc1ccc2ccccc2c1C=Nc1ccc(S(N)(=O)=O)cc1	32.9
O=C1CCCC2=C1C(c1ccccc1)Nc1ccccc1N2 (stereo not given)	5.7
CC(C)(C)C1CCc2c(sc3[nH]c(=S)[nH]c(=O)c23)C1 (stereo not given)	7.6
CCOc1ccccc1N1CCN(C(=O)c2cccc(Cl)c2)CC1	10.7
CCc1cc2c(N3CCCCC3)ncnc2s1	-0.7
COc1ccc(C2CC(=O)C3=C(C2)Nc2ccccc2NC3c2ccc([N+](=O)[O-])cc2)cc1OC (stereo not given)	-1.9
O=C(/C=C/c1ccc([N+](=O)[O-])o1)c1ccc(Br)cc1	4.4
CCN(CC)c1ccc(/C=C2/SC(=S)N(CNc3cccc(C)c3)C2=O)cc1	2.7
SMILES	ER stress death
COC(=O)C1C(=O)CC(C)(O)C(C(=O)OC)C1c1ccc(Br)cc1 (stereo not given)	6.9
CCn1c2ccccc2c2cc(CN3CCN(C(=O)c4ccc(OC)c(OC)c4)CC3)ccc21	121.9*
CC1(C)CC(=O)C2=C(C1)Nc1ccccc1NC2c1ccc(-c2ccccc2)cc1 (stereo not given)	121.1*
COc1ccc(C(C)=O)cc1N1C(=O)C2C3C=CC(C3=C(c3ccccc3)c3ccccc3)C2C1=O (stereo not given)	77.2*
COc1ccc(C2C(C(=O)c3ccccc3)C(=O)CC(C)(O)C2C(=O)c2ccccc2)cc1 (stereo not given)	58.0*
COc1ccc(C2CC(=O)C3=C(C2)Nc2ccccc2NC3c2cc(Br)ccc2OC)cc1OC (stereo not given)	111.8*
CC1CC(Nc2ccccc2)c2ccccc2N1C(=O)c1cccc(Br)c1 (stereo not given)	6.2
CCCCOc1ccc(C2Nc3ccccc3NC3=C2C(=O)CC(C)(C)C3)cc1 (stereo not given)	-3.0
COc1ccc(C2CC(=O)C3=C(C2)Nc2ccccc2NC3c2ccc3c(c2)OCO3)cc1 (stereo not given)	5.1
COc1ccc(C2=NN(C(=O)CCC(=O)O)C(c3cccc([N+](=O)[O-])c3)C2)cc1 (stereo not given)	-7.6
CC1C(c2ccccc2)NC(c2ccccc2)C(C)C1(O)c1ccccc1 (stereo not given)	-4.9
COc1ccc(C2CC(=O)C3=C(C2)Nc2ccccc2NC3c2cc(OC)ccc2OC)cc1 (stereo not given)	1.3
Cc1cccc(NC(=O)Cc2ccccc2)c1	-5.5
CCOc1ccccc1N1CCN(C(=O)c2sc3ccccc3c2Cl)CC1	125.3*
Cc1cccc(-c2noc(-c3ccc(C)c([N+](=O)[O-])c3)n2)c1	3.6
CCC(=O)Nc1ccc(NC(=O)c2ccc([N+](=O)[O-])cc2)cc1	7.3
Cc1cc2nc(-c3cc(NC(=S)NC(=O)c4ccccc4Cl)ccc3Cl)oc2cc1C	3.4
COc1ccc(N(Cc2ccc(C(=O)NC3CCCCC3)cc2)S(=O)(=O)c2ccccc2)cc1	9.3
C/C(=N\NS(=O)(=O)c1ccc(C)c([N+](=O)[O-])c1)c1ccc(N)cc1	-0.5
CCOc1ccccc1NC(=O)CN(c1ccc(C)cc1)S(=O)(=O)c1ccc(SC)cc1	5.1
O=C(Nc1nccs1)c1ccc2c(c1)C(=O)N(c1ccc(Cl)cc1)C2=O	7.4
CCOc1ccccc1N1CCN(C(=O)c2cc(OC)c(OC)c(OC)c2)CC1	-4.0
COc1cc(/C=N/NC(=O)CCc2cc(C(C)(C)C)c(O)c(C(C)(C)C)c2)cc(Br)c1O	0.8
N#CCC(=O)N1CCN(C(c2ccccc2)c2ccccc2)CC1	-3.6
CCOc1ccc(CN2CCN(C(=O)c3ccccc3OC)CC2)cc1	12.7
SMILES	ER stress death
CCc1cccc(NC2(c3ccccc3)C(=O)c3ccccc3C2=O)c1	-1.5
O=C(Nc1ccc(Cl)cc1Cl)c1nc2nc(-c3ccccc3)cc(C(F)(F)F)n2n1	5.8
Cc1c(Cl)cccc1NCCC(=O)c1ccc([N+](=O)[O-])cc1	9.8
CC1CC(Nc2ccccc2)c2ccccc2N1C(=O)c1ccccc1 (stereo not given)	0.1
CCOC(=O)c1ccc(NC(=S)NC(NC(=O)c2ccc(Br)cc2)C(Cl)(Cl)Cl)cc1 (stereo not given)	1.4
CC1CC(Nc2ccccc2)c2ccccc2N1C(=O)/C=C/c1ccco1 (stereo not given)	50.8*
COc1ccc(N(Cc2ccc(C(=O)NC3CCCC3)cc2)S(=O)(=O)c2ccccc2)cc1	1.5
COc1ccc(C2CC(=O)C3=C(C2)Nc2ccccc2NC3c2ccccc2Br)cc1OC (stereo not given)	5.0
CC(=O)c1cccc(N2C(=O)C3C4C=CC(C4=C(C)C)C3C2=O)c1 (stereo not given)	0.8
COc1ccc(C2CC(C(F)(F)F)n3ncc(C(=O)N(C)Cc4ccccc4)c3N2)cc1OC (stereo not given)	82.0*
CCOC(=O)C1=C(N)Oc2ccc3ccccc3c2C1c1ccc(Cl)cc1 (stereo not given)	4.7

Assay outcomes deposited in PubChem BioAssay by Sanford-Burnham Center for Chemical Genomics.
